HT1080NT lethal – kills 2HG-producing HT-1080-NT fibrosarcoma cells | HT-1080-NT fibrosarcoma viability, CellTiter-Glo ATP luminescence, 48 h | Potency, µM (doses to about 46.1 µM), inactives show at the highest dose activity, negative = less viability, most hits filed as cytotoxic | 1.6% of 360,000 active;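 note: NT is the 2HG producing partner of a matched IDH1 knockdown line; 0% = DMSO-treated cells and -100% = media-only wells without cells; nearly all actives have a fitted effect of over 55% in size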
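Viability by CellTiter-Glo luminescence after 48 h compound exposure at 37C of HT-1080-NT cells (750/well, RPMI, 5% FBS). % activity scaled between DMSO wells and medium-only wells, then curve-fitted and categorized by curve class.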
KB-3-1 cytotox – kills parental KB-3-1 adenocarcinoma cells. KB-3-1 viability, CellTiter-Glo ATP luminescence, 72 h. AID 1347075. 1.4% of 400,000 active. Potency, µM (series often up to 46.1 µM), hits mostly cytotoxic; note: nearly all actives have a fitted effect of over 60% in size
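72 h, 37 °C compound treatment of KB-3-1 parental cells; CellTiter-Glo added, 10 min, luminescence read. Data corrected against DMSO-only plates and normalized before curve fitting.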
HT1080 IDH1KD tx – HT-1080 IDH1 knockdown cell toxicity (counter line) | HT-1080 IDH1 knockdown viability, ATP luminescence, 48 h | Potency, µM (top dose mostly 46.1 µM), without a hit: at the top dose activity, negative = toxicity, usual class: cytotoxic | 2% of 360,000 active | AID 686971;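 note: 0% = DMSO wells and -100% = cell-free medium wells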
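Viability of IDH1-knockdown HT-1080 fibrosarcoma cells was assessed by CellTiter-Glo after 48 h at 37 °C with titrated compound; concentration-effect curves were classified by fit quality and response size.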
KB-V1 MDR tox – KB-V1 MDR subline cytotoxicity; AID 1347076; KB-V1 MDR cells viability, CellTiter-Glo, 72 h; 3.4% of 400,000 active; Potency, µM (highest dose often 46.1 µM), actives largely listed as cytotoxic; note: nearly all actives have a fitted effect of over 60% in size
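In this primary screen, KB-V1 cells overexpressing P-gp are incubated with library compounds (lowest to highest concentration) for 72 h at 37 degrees C before a luminescent ATP viability read.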
Active calls of the source: *; i = inactive; u = inconclusive; x = not tested or not shown. Sampled rows, rich in hits. Any-hit rate of the full collection: about 5.7%. Calls come from the whole dose curve; as a rule, active = well fitted curve in the direction sought with a large enough effect; inconclusive = small, poorly fitted or top-dose-only effect, or another doubt; inactive = no such curve, though single readings can be large; an effect the other way counts as inactive or inconclusive. Unless noted, % is set by controls: 0 for no effect and ±100 for the full control effect; potency is the fitted concentration of half-maximal effect.

SMILES	HT1080NT lethal	KB-3-1 cytotox	HT1080 IDH1KD tx	KB-V1 MDR tox
CCCc1ccc(OCC(=O)NNC(=O)c2cccnc2)cc1	5%	i	7%	i
COCCn1c(C)cc(C2=NNC(=Nc3ccccc3F)SC2)c1C	-1%	18µM*	-10%	12µM*
NC(=O)c1cccc(-c2ccnc3c2CC(C(=O)Nc2cccc(Oc4ccccc4)c2)O3)c1 (stereo unspecified)	u	i	23µM*	u
COc1ccc(OCC(=O)NC(Cc2c[nH]c3ccccc23)C(=O)O)cc1 (stereo unspecified)	x	i	x	i
CCOC(=O)[C@]12CCCC=C1N(Cc1ccccc1)C(=O)[C@H](CC(=O)NCC13CC4CC(CC(C4)C1)C3)C2	u	18µM*	u	21µM*
COc1ccc(CN2C(=O)c3ccccc3C(/C=N/OCc3ccc(Cl)cc3)C2=O)cc1 (stereo unspecified)	-30%	u	u	u
Cc1cccc(NC(=O)c2cccc(S(=O)(=O)Nc3c(C)n(C)n(-c4ccccc4)c3=O)c2)c1	1%	i	3%	15µM*
COc1cc(OC)c(C(=O)OCC(=O)NC23CC4CC(CC(C4)C2)C3)cc1OC	-1%	i	0%	8.2µM*
C(=C\c1nc2ccccc2nc1/C=C/c1ccc2c(c1)OCO2)/c1ccc2c(c1)OCO2	x	u	x	i
c1ccc(CNc2nc(NCc3ccccc3)c3ccccc3n2)cc1	15µM*	i	7.3µM*	u
Cc1ccc([N+](=O)[O-])cc1NC(=S)NC(=O)CC(C)(C)C	u	i	u	18µM*
Cc1cccc(C)c1NC(=O)Cn1cc(C(=O)C2CC2)c2ccccc21	x	i	x	i
Nc1nc(N2CCN(C(=O)c3ccco3)CC2)nc2ccc(Br)cc12	u	u	-13%	21µM*
CC(C)Oc1ccc(C(=O)NC2(C(F)(F)F)NC(=O)N(CCCc3ccccc3)C2=O)cc1 (stereo unspecified)	-2%	u	u	9.2µM*
Cc1cc(C)c(C)c(OCC(=O)Nc2ccc(S(=O)(=O)Nc3nc(C)cc(C)n3)cc2)c1	x	i	x	i
COc1ccc2cc(C(C)C(=O)Nc3cccc(S(=O)(=O)N(C)C)c3)ccc2c1 (stereo unspecified)	u	21µM*	-22%	13µM*
COc1ccc(CN(C)C(C)C(=O)Nc2ccc([N+](=O)[O-])cc2Cl)cc1OC (stereo unspecified)	-12%	i	-14%	5.2µM*
Cc1cc2c([nH]c3ccccc32)c(C)n1	-2%	i	-30%	i
CCCCCCNC(=O)O[C@H]1Cn2c(=O)ccc(=O)n2[C@@H]2CN(S(=O)(=O)c3ccc(C)cc3)C[C@]12O	16µM*	16µM*	23µM*	i
Clc1ncnc2c1oc1ccccc12	-20%	u	-13%	i
COc1ccc(C(=O)NC2CCCc3c2cnn3-c2cc(F)cc(F)c2)c(OC)c1OC (stereo unspecified)	u	u	u	18µM*
COc1ccc(Oc2cc(C(F)(F)F)nc(N(C)C)n2)cc1	-5%	i	-1%	i
CCC(C)Sc1ccc([C@@H]2[C@H]3C(=O)N(CC)C(=O)[C@H]3[C@]3(C(=O)OC)CCCCN23)cc1 (stereo partly specified)	-21%	u	-30%	10µM*
Cc1ccc2c(c1)C(O)(C1COC(C)(C)CC1=O)C(=O)N2C (stereo unspecified)	14%	u	23%	i
COc1cccc(-c2cnc3c(NC=O)cc(-c4ccccc4Oc4ccccc4)cn23)c1	u	u	u	21µM*
SMILES	HT1080NT lethal	KB-3-1 cytotox	HT1080 IDH1KD tx	KB-V1 MDR tox
Cc1ccc(NC(=O)CC2Sc3ccccc3NC2=O)c(Br)c1 (stereo unspecified)	x	i	x	i
COc1ccc(N2C(=O)c3ccc(C(=O)Nc4cc(OC)ccc4OC)cc3C2=O)cc1	3%	i	18%	i
COc1ccc(S(=O)(=O)N(CCc2ccccc2)CC(=O)NCc2ccccc2)cc1	x	i	x	i
CCOc1cccc(C(=O)Nc2cccc(-c3nnc(-c4ccccc4)o3)c2)c1	0%	i	0%	i
Cc1cc(C)n(-c2ccn(Cc3ccc(Cl)cc3Cl)c(=O)n2)n1	-15%	i	-22%	7.3µM*
CC(=O)c1cccc(-c2ccnc3c2CC(C(=O)NCc2cccs2)O3)c1 (stereo unspecified)	u	1µM*	u	2.3µM*
Cc1ccc(CNC(=O)c2c(-c3ccccc3F)noc2C)o1	x	i	x	i
CCc1nc(NCc2ccccn2)c2oc3ccccc3c2n1	-22%	u	-12%	u
Cc1ccc(/C=C/C(=O)Nc2cccc([S+](=O)([O-])Nc3ccccc3F)c2)cc1	x	i	x	u
CSc1ccc(/C=C/c2nc3ccccc3n2S(=O)(=O)c2cccc(Cl)c2)cc1	x	15µM*	x	i
O=C(Nc1ccc(NC(=O)c2cccs2)cc1)c1ccc(Cl)cc1	x	i	x	i
Cc1cc2oc(C(=O)Nc3c(C)n(C)n(-c4ccccc4)c3=O)cc(=O)c2cc1C	x	i	x	i
Cc1ccc2nc(NC(=O)CSc3cc(C)[nH]c(=O)n3)sc2c1	x	i	x	i
Cc1ccc2nc(SCn3nnc4ccccc4c3=O)[nH]c2c1	-2%	i	-8%	23µM*
CC(=O)N1CCc2c(sc3c2c(=O)n(-c2ccc(C)cc2)c(=O)n3CC(=O)Nc2ccccc2)C1	x	i	x	i
CCN(CC)C(=O)c1cccc(-c2csc(C(C)(O)c3ccc(OC)cc3)n2)c1 (stereo unspecified)	5.8µM*	12µM*	u	u
COc1ccccc1N1CCN(c2ncnc3c2oc2ccccc23)CC1	u	5.8µM*	u	6.5µM*
O=C(Nc1nc(COc2ccccc2)cs1)C12CC3CC(CC(C3)C1)C2	6.3µM*	i	u	i
COc1ccc(CNc2ncc(-c3ccc(F)cc3)n2C)c2ccccc12	23µM*	i	u	u
COc1ccccc1-n1c(-c2ccccc2)n[nH]c1=S	u	u	2.6µM*	i
CCNc1ccc(S(=O)(=O)N(C)C)cc1NCC(=O)Nc1ccc(Br)cc1F	-5%	i	-2%	16µM*
COc1cc(CSc2ncc(CO)n2Cc2ccc(C)cc2)cc(OC)c1	x	i	x	i
N#Cc1c(-c2ccc(F)cc2)c(-c2ccc(F)cc2)nn(CCO)c1=O	6.5µM*	3.7µM*	8.2µM*	8.2µM*
O=C(NCCc1ccccn1)c1ccc(OC(F)F)cc1	26%	i	21%	i
Cc1sc(NC(=O)c2sc3nc4c(C)cccc4cc3c2N)c(C#N)c1C	-9%	u	u	u
SMILES	HT1080NT lethal	KB-3-1 cytotox	HT1080 IDH1KD tx	KB-V1 MDR tox
O=S(=O)(Nc1ccc2c(c1)OCCO2)c1cccc2cccnc12	2%	i	-3%	16µM*
C[n+]1cccc(C2C(C#N)=C(N)Oc3c2ccc2ccccc32)c1 (stereo unspecified)	12µM*	u	15µM*	u
Cc1ccc(-c2nn(-c3ccc(F)cc3)c3c2cnc2cc(F)c(F)cc23)cc1	x	i	x	i
CCOC(=O)c1cc(NC(=O)C2CCCO2)cc(C(=O)OCC)c1 (stereo unspecified)	21%	i	1%	13µM*
COc1cccc(NC(=O)Cn2c(=O)n(Cc3ccc(C(=O)NCc4ccc(C)cc4)cc3)c(=O)c3ccccc32)c1	x	i	x	i
COC(=O)CSc1cccc2c1C(=O)CC2c1ccccc1 (stereo unspecified)	0%	i	4%	i
CCOc1ccc(NC(=O)CN(C)S(=O)(=O)c2ccc3c(c2)c(=O)n(C)c(=O)n3C)cc1	x	i	x	i
O=C1N/C(=C/c2ccc(Br)cc2)C(O)=C1C=NCc1ccccc1	u	4.6µM*	u	u
Clc1ccc2nnnc(-c3ccccc3)c2c1	u	2.6µM*	u	10µM*

High-throughput results as filed in PubChem BioAssay.
